Bioassay records from PubChem.
ERG-DNA inh: qHTS for Small Molecule Inhibitors of the ERG Ets/DNA interaction | Transcriptional regulator ERG (Homo sapiens), P11308 | fluorescence polarization, His-ERG Ets domain / labelled DNA | Potency, µM (top dose mostly 76.9 µM), inactives show at the highest dose FP activity, negative = inhibition, actives largely listed as inhibitors | 370,000 tested, 0.028% active | AID 624246, 2012; active = well fitted inhibition curve with a large enough effect in the polarisation, with a control signal flat; the % refers to the polarisation;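 also: polarization taken with two DNA probes labelled with fluorescein and Texas red; potency is read from the fitted curve at half-maximal effect; % of control where 0% means no effect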
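His-tagged ERG Ets domain (1 uM in the protein solution; 300mM KCl, 50mM Tris-HCl, 1mM EDTA, 1mM DTT, pH 7.5) received compound, then a probe mix of 5 nM fluorescein-DNA and 100nM Texas-615-DNA. Fluorescence polarization was read for both dyes.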
DRD3 agonist: qHTS of D3 Dopamine Receptor Agonist: qHTS. max activation, %. D(3) dopamine receptor (Homo sapiens), P35462. D3R DiscoveRx beta-arrestin cells, luminescence, 90 min. 410,000 tested, 0.58% active; in the data active = max activation above about 30%; also: 0% is about no effect
Target sequence (P35462 whole entry, looked up): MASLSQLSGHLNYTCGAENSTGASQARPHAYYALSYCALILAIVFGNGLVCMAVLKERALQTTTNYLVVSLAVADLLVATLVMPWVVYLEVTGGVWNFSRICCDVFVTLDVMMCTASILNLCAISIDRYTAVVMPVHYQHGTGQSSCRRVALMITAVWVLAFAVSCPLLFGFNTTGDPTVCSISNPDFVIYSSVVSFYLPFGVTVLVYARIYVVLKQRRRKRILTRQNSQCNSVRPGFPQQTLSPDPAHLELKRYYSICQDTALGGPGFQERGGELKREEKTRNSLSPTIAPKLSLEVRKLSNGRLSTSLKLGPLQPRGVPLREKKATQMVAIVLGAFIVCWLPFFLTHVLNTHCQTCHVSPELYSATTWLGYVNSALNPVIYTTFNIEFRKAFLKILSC
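Agonist mode: compounds and dopamine controls were applied to plated cells for 90 min at 37 degrees C after an overnight attachment at 1500 cells/well. Luminescent read-out followed 30 - 60 minutes at room temperature with DiscoveRx detection reagent.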
D1 PAM: Potentiators of Human D1 Dopamine Receptor: qHTS | HEK293 TREx D1 cells, calcium flux, dopamine EC20 potentiation | potentiation, % at 10 µM | 360,000 tested, 0.036% active; in the data active = potentiation above about 30%; also: 0% is about no effect
D1 antagonist: Antagonist of Human D 1 Dopamine Receptor: qHTS; D(1A) dopamine receptor (Homo sapiens), P21728; HEK293 TREx D1 cells, calcium flux, dopamine EC80; active compounds read low; activity change, negative = inhibition, % at 10 µM; 360,000 tested, 3.2% active; in the data active = activity change below about -30%; also: % is scaled to controls: 0 for no effect and ±100 for the full control effect
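Using tetracycline-induced force-coupled D1 Hek293 cells and a calcium dye, signals were followed for 180 s after compound, then for 180 s after EC80 dopamine, to detect inhibitors.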
D3 antag: qHTS of D3 Dopamine Receptor Antagonist: qHTS; D(3) dopamine receptor (Homo sapiens), P35462; AID 652054, 2013; D3R cells, DiscoveRx beta-arrestin luminescence, antagonist mode; active compounds read low; max response, negative = inhibition, %; 360,000 tested, 2.5% active; in the data active = max response below about -50%; also: % is scaled to controls: 0 for no effect and ±100 for the full control effect
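Cells plated overnight at 1500 cells/well, then exposed to library compounds with dopamine controls for 90 minutes at 37 degrees C. DiscoveRx reagent added for 30–60 minutes at room temperature; luminescence read, quantitative HTS format.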
D1 ag: Allosteric Agonists of the Human D1 Dopamine Receptor: qHTS | D(1A) dopamine receptor (Homo sapiens), P21728 | HEK293 T-REx D1 cells, calcium flux, agonist mode | activation, % at 2 µM | 360,000 tested, 1% active; in the data active = activation above about 30%; also: 0% is about no effect
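Tetracycline-induced HEK293 TREx D1 cells, force-coupled to calcium signalling, were dye-loaded with a no-wash calcium kit. Compound was pin-added after a 10 s baseline. Fluorescence was read kinetically at 1 cycle/s for 180 s, with calcium rises flagged as agonism.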
* = called active by the depositor; ? = inconclusive; . = no result given. Rows were chosen to be rich in hits. Some 6.1% of all compounds tested hit in one or more screens of this group.

SMILES	ERG-DNA inh	DRD3 agonist	D1 PAM	D1 antagonist	D3 antag	D1 ag
O=C(O)c1cccnc1Oc1ccccc1	11.5%	1.5	7.8	-0.7	6.2	0.3
CC(C)(C)OC(=O)N/N=C/c1cc(N=Nc2ccccc2)ccc1O	.	9.6	-0.1	4.2	?	1.6
COC(=O)/C(=C\c1ccc(O)cc1)c1nc2ccccc2[nH]1	2.7%	-5.4	0.5	-0.9	2.6	1.7
CCOC(=O)C1=C(CN2CCC(C)CC2)NC(=O)NC1c1ccc(Cl)cc1 (stereo not given)	.	2.4	3.4	0.0	-86.0*	7.4
Cc1c(C(=O)N2CCN(c3ncccn3)CC2)oc2c(Cl)cccc12	-5.4%	7.2	1.4	2.4	38.0	5.7
C=CCn1c(CCNC(=O)c2ccco2)nc2ccccc21	-11.0%	-26.6	3.5	6.2	-73.7*	1.4
COc1ccc(C(=O)CC(=O)c2ccc(C(C)(C)C)cc2)cc1	12.7%	-38.0	.	.	4.7	.
CC(C)(O)c1cc2ccc(C#CCCN3C(=O)c4ccccc4C3=O)cc2c(=O)o1	13.2%	-13.1	.	.	44.3	.
CCC1=NN2C(=N)/C(=C\c3ccc(SCc4ccco4)o3)C(=O)N=C2S1	96.7%	-1.5	-9.3	7.1	0.0	37.7*
CCn1c(C(=O)O)c(CC(=O)NC2CCCCCC2)c2ccccc21	12.9%	7.0	2.8	-3.9	-89.3*	-2.4
COc1cc(C)ccc1OCC(=O)OCC(=O)c1[nH]c(C)c(C(C)=O)c1C	-23.2%	0.9	.	.	-2.8	.
CC(=O)c1c(C)[nH]c(C(=O)COC(=O)c2nccnc2N)c1C	-8.2%	-0.9	.	2.4	15.5	8.5
COC(=O)c1c(NC(=O)CSc2ncnc3c2cnn3-c2ccccc2Cl)sc2c1CCCC2	2.7%	3.6	-11.3	-26.0	4.9	4.2
CSc1ccccc1OC1CCN(Cc2ccccc2)CC1	-11.3%	-33.2	-8.1	-87.9*	-92.0*	15.2
CCOC(=O)C(=C1Nc2ccccc2N1)n1c(-c2ccco2)nc2ccccc21	.	-10.4	.	.	-54.2*	.
Cc1cc2cc(CNS(=O)(=O)c3ccccc3)ccc2n1C	11.2µM*	-5.6	-4.0	-0.1	-24.7	1.1
O=C(Nc1ccn(Cc2ccccc2F)n1)c1ccc(COc2ccc(Br)cc2)cc1	-16.8%	-4.2	-10.2	-53.9*	13.6	51.5*
O=C(COC(=O)c1ccc(Br)cc1)Nc1cccnc1Cl	-16.4%	3.3	3.1	-6.0	9.0	1.1
O=C(NCCN1CCN(c2ccccc2F)CC1)C1c2ccccc2C(=O)N2CCc3ccccc3C12 (stereo not given)	-6.4%	-1.7	-4.5	-44.1*	-56.6*	0.3
Cc1ccc2c(=O)cc(C(=O)NC3CCS(=O)(=O)C3)oc2c1C (stereo not given)	6.0%	5.9	1.2	6.2	-7.8	0.2
COc1cccc(N2CC(NC(=O)c3cc(Cl)ccc3OC)CC2=O)c1 (stereo not given)	0.5%	2.9	-2.6	.	.	-0.6
Cc1c(C)c(C)c(S(=O)(=O)NCCC(=O)N2CCN(Cc3ccc(C#N)cc3)CC2)c(C)c1C	-7.3%	-4.8	-6.5	-29.7	-15.8	-0.6
CCN(c1ccccc1)S(=O)(=O)c1ccc(C(=O)NCC(c2cccs2)N(C)C)cc1 (stereo not given)	-2.9%	-13.1	-11.9	-28.6	-51.9*	20.0
Cc1cc(/C=C2/C(=N)N3C(=NC2=O)SN=C3S(C)(=O)=O)c(C)n1-c1ccccc1F	1.0%	-5.1	-9.2	-20.9	-19.8	4.1
CCOC(=O)N=Nc1c(O)n(CC)c2ccccc12	-2.0%	-7.0	-4.0	-3.5	-27.1	-0.6
SMILES	ERG-DNA inh	DRD3 agonist	D1 PAM	D1 antagonist	D3 antag	D1 ag
CCCn1c(CN2CCN(C(=O)OCC)CC2)nc2c1c(=O)n(C)c(=O)n2C	2.1%	126.8*	6.0	-5.1	14.0	-0.5
Cc1cccc(N2CCN(Cc3ccoc3)CC2)c1C	.	-31.6	-8.5	3.3	-87.5*	0.6
CCOC(=O)Cn1c(O)c(N=NC(=O)OC)c2ccccc21	1.3%	-12.0	-2.1	7.4	-4.3	2.3
CCOc1ccc(N(C)S(=O)(=O)c2csc(C(N)=O)c2)cc1	7.5%	16.6	-3.7	-1.3	7.3	0.8
O=C(NNC(=O)c1cccc(Br)c1)Nc1ccc(Cl)cc1	-17.6%	-15.7	-5.8	-37.2*	-66.7*	0.6
CC(C)(C)n1nc2c(c1NC(=O)c1ccc(Br)o1)CS(=O)C2 (stereo not given)	0.0%	-3.0	-3.5	-17.8	14.7	-0.3
Oc1ccc(/C=C/c2ccc3ccccc3n2)cc1	7.8%	-1.4	-4.6	9.1	5.2	1.8
O=C(Oc1ccc(/C=N/Nc2ccccc2)cc1)c1ccccc1	1.5%	-2.4	.	.	-28.4	.
O=C(Nc1ncc(Cc2ccc(SC(F)F)cc2)s1)c1ccc(OC(F)F)cc1	13.3%	1.1	-7.1	-15.6	11.2	35.1*
CCCCOC(=O)c1ccc(NC(=S)NC(=O)c2c(Cl)cnn2C)cc1	-4.6%	-2.7	-4.8	-7.2	-85.0*	2.8
O=C(NCCCN1CCOCC1)c1ccc(Sc2ccc(F)cc2)c([N+](=O)[O-])c1	.	-6.4	-8.2	-20.7	-13.7	15.5
CCC1=Nc2cc(C(=O)NCc3cccnc3)ccc2Sc2ccc(C)cc21	-12.2%	-16.3	-19.4	-76.3*	-10.0	2.8
COc1ccc(-c2csc(N(CCCN(C)C)C(=O)c3ccccc3Cl)n2)cc1	-12.2%	-23.8	.	.	-71.5*	.
CC(C)(C)c1ccc(-c2nc(SCC(=O)Nc3ccc(Cl)cc3)[nH]c(=O)c2C#N)cc1	-1.2%	-7.4	-2.4	-11.3	.	131.7*
COc1cc(CNC(C)(C)CO)cc(Br)c1OCc1ccc(Cl)cc1	1.8%	3.3	-6.5	-6.4	-11.4	33.8*
CC12CCCC(CC(=O)O)(C1)NC(=O)C2 (stereo not given)	-8.2%	-13.6	.	.	-4.6	.
O=C(Cc1csc2nc(-c3ccccc3)cn12)NCc1ccc(F)cc1	2.9%	0.2	-1.4	-21.8	.	4.5
Cc1cc(Br)ccc1NC(=O)CN1C(=O)C2C3CC(c4ccccc4)C(C3)C2C1=O (stereo not given)	1.1%	4.0	-8.3	-39.3*	59.2	1.0
CCCCNC(=S)NC(=O)c1ccccc1Br	-3.4%	3.3	-3.9	-32.8*	1.2	0.6
COC(=O)c1cccc(N(C(=O)c2cnccn2)C(C(=O)NCc2ccccc2)c2ccco2)c1 (stereo not given)	.	1.0	-3.6	-7.4	4.1	-0.2
